PubChem BioAssay AID2783 (National Center for Advancing Translational Sciences (NCATS), 2010)
Results filed as inconclusive are left out. Calls of active or inactive are those of the source. Calls follow the shape of the dose curve; as a rule, active = well fitted inhibition curve with a large enough effect in the polarisation, with a control signal flat (not every such curve was filed as active); inconclusive = small, poorly fitted or top-dose-only effect, or effect the other way, or a change in a side signal; inactive = no such curve, though single readings can be large or run the other way; the % refers to the polarisation.

biological target: Menin (Homo sapiens) (UniProt O00255); experiment: Confirmation of Inhibitors Targeting the Menin-MLL Interaction in MLL Related Leukemias: Competition With Fluorescein Labeled MLL-derived Peptide; details: Fluorescence polarization, fluorescein-MLL peptide displacement from menin; series mostly up to 100 µM
Sequence (O00255 whole entry, looked up): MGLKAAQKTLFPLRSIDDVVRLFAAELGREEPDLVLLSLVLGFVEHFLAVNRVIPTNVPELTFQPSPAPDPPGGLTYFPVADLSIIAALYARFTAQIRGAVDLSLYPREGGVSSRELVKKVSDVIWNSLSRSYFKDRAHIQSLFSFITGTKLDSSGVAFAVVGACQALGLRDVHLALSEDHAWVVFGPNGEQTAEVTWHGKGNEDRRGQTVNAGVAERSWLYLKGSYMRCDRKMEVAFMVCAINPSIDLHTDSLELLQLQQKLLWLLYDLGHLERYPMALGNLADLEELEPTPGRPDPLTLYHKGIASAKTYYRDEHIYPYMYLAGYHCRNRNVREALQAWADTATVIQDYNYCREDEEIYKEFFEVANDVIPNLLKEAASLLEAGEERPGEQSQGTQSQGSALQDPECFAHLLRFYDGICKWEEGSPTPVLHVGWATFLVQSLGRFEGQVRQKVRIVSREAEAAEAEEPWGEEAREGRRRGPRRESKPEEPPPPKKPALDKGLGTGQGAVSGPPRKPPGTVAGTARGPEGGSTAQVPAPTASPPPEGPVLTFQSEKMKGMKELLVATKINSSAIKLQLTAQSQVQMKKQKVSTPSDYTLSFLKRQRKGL

Row | Structure (SMILES) | outcome
1 | C[C@@H]1CC[C@@]2(NC1)O[C@H]1C[C@H]3[C@@H]4CC=C5C[C@@H](O)CC[C@]5(C)[C@H]4CC[C@]3(C)[C@H]1[C@@H]2C | inactive
2 | O=C(Nc1ccc2ccccc2c1)c1nn(C23CC4CC(CC(C4)C2)C3)cc1Br | inactive
3 | CCCCCn1c(=O)c(C(=O)Nc2nc(CC(=O)OCC)cs2)c(O)c2ccccc21 | inactive
4 | COc1cc(/C=N/n2cnnc2)ccc1OC(=O)N(C)C | inactive
5 | C[N+](C)(C)CC#CCN1CCCC1=O | inactive
6 | COc1ccc(C(O)P(=O)(Oc2ccccc2)Oc2ccccc2)cc1 (stereo not given) | inactive
7 | CCOP(=O)(OCC)C(NC(=O)c1ccccc1C)C(Cl)(Cl)Cl (stereo not given) | inactive
8 | O=C1NC(=O)C(=Cc2ccc3ccccc3c2)C(=O)N1 | inactive
9 | O=C(O)CN1C(=O)CN=C(c2ccccn2)c2cc(Cl)ccc21 | inactive
10 | O=c1oc2ccccc2c(O)c1C(c1ccccn1)c1c(O)c2ccccc2oc1=O | inactive
11 | CC[C@]12C=CCN3CC[C@@]4(c5ccc(OC)cc5N(C)[C@H]4[C@@](O)(C(=O)OC)[C@@H]1OC(C)=O)C32 (stereo not given in full) | inactive
12 | CCCCn1c(=O)c(C(=O)Nc2ccsc2C(=O)OC)c(O)c2ccccc21 | inactive
13 | CCOC(=O)Cc1csc(NC(=O)c2c(O)c3ccccc3n(CCC(C)C)c2=O)n1 | inactive
14 | OC12C3C4CC5C6C4C1C6C(C53)N2CCc1cccc(F)c1 (stereo not given) | inactive
15 | Cc1cc(C(=O)NP(=O)(N2CCOCC2)N2CCOCC2)c(C)n1C1CC1 | inactive
